Experimental findings from PubChem BioAssay (NCI) are described below.

The panel holds about 83,000 compounds, 20% with a hit somewhere; the sample as a whole holds those more often.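 Cell lines were cultured in 96-well plates, exposed to a single compound concentration, and assessed for percent growth 48 hours later.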 Values without a mark were called inactive. Calls of active or inactive are those of the source. The calls were made as follows: active = growth percent below 10; inactive = the rest.

Among the test systems are NCI-H23 lung; NCI-H460 lung; 786-0 renal; DU-145 prostate; MDA-MB-231 breast; SF-268 CNS; SF-539 CNS; M14 melanoma; PC-3 prostate; UACC-62 melanoma; SK-MEL-28 melanoma; ACHN renal; OVCAR-5 ovarian; OVCAR-3 ovarian; NCI/ADR-RES ovarian; SW-620 colon; MCF7 breast; HCT-116 colon; KM12 colon; SNB-75 CNS.
Experiment in all cases: NCI-60 one-dose screen, 48 h (100 = growth as untreated, 0 = no growth, -100 = all killed)
Common to all, as to conditions: 10 µM unless noted

As for `CNC(=O)Oc1cccc(OC)c1`, the growth with NCI-H23 lung was 101%; with NCI-H460 lung, 115%; in the assay with 786-0 renal it was 107%; in the assay on DU-145 prostate, 115%; with MDA-MB-231 breast, 93.3%; in the assay with SF-268 CNS, 118%. The growth with SF-539 CNS is 111%; in the assay with M14 melanoma it was 107%; with PC-3 prostate, 109%; in the assay on UACC-62 melanoma, 100%; in the assay on SK-MEL-28 melanoma, 111%; in the assay on ACHN renal, 109%. The growth is 113% in the assay on OVCAR-5 ovarian; 121% with OVCAR-3 ovarian; 106% in the assay with NCI/ADR-RES ovarian; 111% in the assay with SW-620 colon; 101% with MCF7 breast; 103% with HCT-116 colon. The growth in the assay on KM12 colon is 112%.
On to `CC(=O)O[C@H]1CCC2C3CCC4=C/C(=N/O)CCC4(C)C3CCC21C` (some centres undefined), for which the growth in the assay with NCI-H23 lung was 90%; with NCI-H460 lung it was 89.6%; in the assay on 786-0 renal, 76.9%; in the assay on DU-145 prostate, 93.1%; in the assay with MDA-MB-231 breast it was 110%; in the assay with SF-268 CNS, 75.9%. The growth is 87.6% in the assay with SF-539 CNS; 79.9% in the assay with M14 melanoma; 96.4% in the assay with SNB-75 CNS; 93.6% in the assay on PC-3 prostate; 91.4% in the assay with UACC-62 melanoma; 103% in the assay on SK-MEL-28 melanoma. Moreover, the growth with ACHN renal was 108%; with OVCAR-5 ovarian, 99.5%; in the assay on OVCAR-3 ovarian, 107%; in the assay on NCI/ADR-RES ovarian, 70.8%; in the assay on SW-620 colon it was 74.4%; in the assay on MCF7 breast, 110%. In addition, the growth with HCT-116 colon was 75.3%; in the assay on KM12 colon it was 78%.
For the compound `c1ccc(-c2ccc3ccccc3[o+]2)cc1`, the growth is 84.4% with NCI-H23 lung; 97.2% in the assay with NCI-H460 lung; 106% with 786-0 renal; 98.9% in the assay on DU-145 prostate; 65% in the assay with MDA-MB-231 breast; 88.7% in the assay with SF-268 CNS. Also, the growth in the assay on SF-539 CNS is 101%; in the assay on M14 melanoma, 96.8%; with SNB-75 CNS it was 80.5%; in the assay with PC-3 prostate, 76.3%; in the assay on UACC-62 melanoma it was 73.1%; with SK-MEL-28 melanoma, 111%. Moreover, the growth in the assay on ACHN renal was 91.6%; in the assay with OVCAR-5 ovarian, 103%; in the assay on OVCAR-3 ovarian, 100%; in the assay with NCI/ADR-RES ovarian, 92.5%; in the assay with SW-620 colon it was 92%; in the assay on MCF7 breast it was 67%. The values for the growth in the assay on HCT-116 colon and in the assay with KM12 colon were 95.7% and 91.8%, respectively.
Consider `CNC(=O)Oc1ccccc1`, for which the growth was 107% with NCI-H23 lung; 104% with NCI-H460 lung; 104% with 786-0 renal; 113% in the assay on DU-145 prostate; 110% in the assay on MDA-MB-231 breast; 107% in the assay on SF-268 CNS. In addition, the growth in the assay on SF-539 CNS was 107%; in the assay with M14 melanoma, 99.3%; in the assay with SNB-75 CNS it was 80.7%; in the assay with PC-3 prostate, 106%; in the assay with UACC-62 melanoma, 102%; with SK-MEL-28 melanoma it was 86.2%. In addition, the growth in the assay on ACHN renal was 105%; in the assay with OVCAR-5 ovarian it was 101%; in the assay with OVCAR-3 ovarian, 108%; in the assay on NCI/ADR-RES ovarian it was 102%; in the assay with SW-620 colon, 101%; in the assay with MCF7 breast, 87%. For the same compound, the results for the growth in the assay with HCT-116 colon and in the assay on KM12 colon were 106% and 100%, respectively.
With `CN(Cc1cccnc1)N=O`, the growth in the assay on NCI-H23 lung is 96.3%; with NCI-H460 lung it was 103%; in the assay on 786-0 renal, 107%; with DU-145 prostate, 108%; in the assay on MDA-MB-231 breast it was 103%; in the assay on SF-268 CNS, 95.5%. Moreover, the growth with SF-539 CNS is 96.8%; in the assay with M14 melanoma, 97.4%; in the assay on SNB-75 CNS, 85.1%; in the assay on PC-3 prostate, 95.9%; in the assay on UACC-62 melanoma it was 98.3%; in the assay with SK-MEL-28 melanoma, 108%. The growth is 103% with ACHN renal; 99.8% with OVCAR-5 ovarian; 101% with OVCAR-3 ovarian; 100% in the assay with NCI/ADR-RES ovarian; 98.2% in the assay with SW-620 colon; 95.9% with MCF7 breast. Also, the growth in the assay with HCT-116 colon is 93.1%; with KM12 colon it was 102%.
Regarding `Cc1ccc2oc(=O)c3c(c2c1)OC(N)=C(C#N)C3c1ccco1` (centres undefined), the growth is 98.3% with NCI-H23 lung; 105% in the assay with NCI-H460 lung; 102% in the assay on 786-0 renal; 103% in the assay on DU-145 prostate; 103% with MDA-MB-231 breast; 101% in the assay with SF-268 CNS. Further, the growth with SF-539 CNS is 101%; with M14 melanoma it was 99.8%; in the assay on SNB-75 CNS it was 96.2%; with PC-3 prostate, 95.9%; with UACC-62 melanoma, 95.9%; in the assay with SK-MEL-28 melanoma, 113%. The growth was 101% with ACHN renal; 102% with OVCAR-5 ovarian; 104% in the assay on OVCAR-3 ovarian; 102% in the assay with NCI/ADR-RES ovarian; 101% in the assay on SW-620 colon; 93.8% in the assay on MCF7 breast. Besides, the growth in the assay on HCT-116 colon was 99.9%; with KM12 colon, 98.9%.
As to `C[C@]12CC[C@@H]3c4ccc(OC(=O)Cc5ccc(N(CCCl)CCCl)cc5)cc4CC[C@H]3[C@@H]1CC[C@@H]2OC(=O)Cc1ccc(N(CCCl)CCCl)cc1`, the growth was 119% in the assay on NCI-H23 lung; 125% in the assay with NCI-H460 lung; 110% with 786-0 renal; 103% in the assay on DU-145 prostate; 102% in the assay on MDA-MB-231 breast; 108% in the assay with SF-268 CNS. The growth with SF-539 CNS is 103%; with M14 melanoma it was 107%; with SNB-75 CNS it was 84.7%; with PC-3 prostate, 84.8%; in the assay with UACC-62 melanoma, 88%; in the assay on SK-MEL-28 melanoma it was 117%. Also, the growth in the assay on ACHN renal was 109%; in the assay on OVCAR-5 ovarian it was 105%; with OVCAR-3 ovarian, 109%; in the assay with NCI/ADR-RES ovarian, 55.9%; with SW-620 colon, 103%; in the assay on MCF7 breast, 120%. Besides, the growth is 104% with HCT-116 colon and 111% in the assay on KM12 colon.
Consider `CC(=O)O[C@H]1CCC2(C)C(=CCC3C2CCC2(C)/C(=N/OC(=O)c4ccc(N(CCCl)CCCl)cc4)CCC32)C1` (some centres undefined), for which the growth with NCI-H23 lung is 45.8%; with NCI-H460 lung it was 21%; in the assay with 786-0 renal, 47.6%; in the assay with DU-145 prostate, 78.7%; in the assay on MDA-MB-231 breast, 40.5%; in the assay with SF-268 CNS, 5.4% (active). Moreover, the growth in the assay with SF-539 CNS is 51.5%; with M14 melanoma, 59.4%; in the assay with SNB-75 CNS, 22.5%; in the assay with PC-3 prostate it was 47.8%; in the assay with UACC-62 melanoma it was 68.4%; with SK-MEL-28 melanoma it was 81.8%. For the same compound, the growth is 46.4% with ACHN renal; 81.7% in the assay with OVCAR-5 ovarian; 53.5% in the assay on OVCAR-3 ovarian; 44% in the assay on NCI/ADR-RES ovarian; 84.1% in the assay on SW-620 colon; 39% in the assay with MCF7 breast. The growth was 9.02% (active) in the assay on HCT-116 colon and 47.6% with KM12 colon.
